Results from PubChem BioAssay (EPA / NIEHS).
Inconclusive results are not listed. Activity calls are given as the source filed them. How the source made its calls, unless noted: active means hit-call score of the fitted dose curve at least 0.9, where 1 is the maximum; inactive means score below 0.9. Peptide text beside a SMILES is read from it.

Columns and labels:
[1] = ACEA_ER_80hr: ACEA Biosciences xCELLigence Real-Time Cell Analysis on Estrogen Receptor Agonism for Proliferation (AID 2282667; active means hit-call score of the fitted dose curve at least 0.9, where 1 is the maximum); conditions: T47D proliferation, impedance (xCELLigence), 80 h
How it was run: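 Cell-growth kinetics were measured by impedance in T47D cells treated continuously with compound (top 100 uM final, 1:4 steps, 8 points). Activity at 80 h was scored as signal gain over the DMSO baseline.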

[2] = ATG_CRE_CIS: Attagene CIS-FACTORIAL HepG2 Assay for human cAMP Responsive Element (CRE) binding protein 3 (AID 2282926); conditions: HepG2 CRE cis-reporter, Attagene multiplexed mRNA; actives raise or lower the signal
How it was run: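 We dosed HepG2 cells bearing multiple cis-promoter reporter units for 24 h and measured reporter mRNA by RT-PCR with capillary electrophoresis detection. Bidirectional concentration-response fitting used DMSO as negative control.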

[3] = target: CCAAT/enhancer-binding protein beta (Homo sapiens) (UniProt P17676); assay: ATG_C_EBP_CIS: Attagene CIS-FACTORIAL HepG2 Assay for human CCAAT/Enhancer Binding Protein (C/EBP) beta (AID 2282927); conditions: HepG2 Attagene cis-factorial transcription factor reporter; actives raise or lower the signal
How it was run: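 Chemical-treated HepG2 cells (24 h) bearing cis-regulated reporter constructs were processed for total RNA, then reverse transcription, PCR amplification, fluorescent primer extension and fragment analysis; gain- and loss-of-signal were fitted against DMSO.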

[4] = ATG_CMV_CIS: Attagene CIS-FACTORIAL HepG2 Assay for human CMV (Internal Marker) (AID 2282928); conditions: HepG2 CMV promoter reporter, transcription factor profiling; actives raise or lower the signal;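 further: endpoint acts as a background internal control marker rather than a target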
How it was run: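 Cell system: HepG2, transiently transfected multiple reporter units under cis promoters. Exposure: 24 h. Detection: RT-PCR, FAM labeling, HpaI digestion, capillary electrophoresis. Analysis: bidirectional, DMSO baseline.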

[5] = ATG_DR4_LXR_CIS: Attagene CIS-FACTORIAL HepG2 Assay for human Liver X Receptor (LXR), DR4 submotif (AID 2282929); conditions: HepG2 Attagene DR4 cis-reporter, mRNA transcription; actives raise or lower the signal
How it was run: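 Measures endogenous transcription factor activity via a DR4-driven reporter transcript in human HepG2 cells. Compounds incubated 24 h; mRNA quantified by RT-PCR and capillary electrophoresis, analysed as gain or loss of signal versus DMSO.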

[6] = target: Aryl hydrocarbon receptor (Homo sapiens) (UniProt P35869); assay: ATG_Ahr_CIS: Attagene CIS-FACTORIAL HepG2 Assay for human Aryl Hydrocarbon Receptor (Ahr) (AID 2282930); conditions: HepG2 AhR cis-factorial reporter transcription; actives raise or lower the signal
How it was run: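 Following 24 h of chemical dosing, transfected HepG2 liver cells with cis-driven reporter units were lysed for RNA; reporter mRNA was quantified via RT-PCR and capillary electrophoresis, and responses fitted bidirectionally from DMSO.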

[7] = ATG_AP_1_CIS: Attagene CIS-FACTORIAL HepG2 Assay for human Activator Protein 1 (AP-1) (AID 2282931); conditions: HepG2 Attagene cis-factorial AP-1 reporter mRNA; actives raise or lower the signal
How it was run: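 Bidirectional concentration-response fitting against DMSO controls. Underlying signal: reporter mRNA from cis-promoter constructs in transiently transfected HepG2, measured after 24 h by RT-PCR and capillary electrophoresis.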

[8] = ATG_AP_2_CIS: Attagene CIS-FACTORIAL HepG2 Assay for human Activator Protein 2 (AP-2) (AID 2282932); conditions: HepG2 AP-2 cis-reporter, Attagene transcription factor profiling; actives raise or lower the signal
How it was run: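 HepG2 cells were transiently transfected with multiple cis-promoter reporter transcription units and dosed for 24 h. Reporter mRNA was measured by RT-PCR with capillary electrophoresis fluorescence; bidirectional fits relative to DMSO baseline.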

[9] = ATG_BRE_CIS: Attagene CIS-FACTORIAL HepG2 Assay for human Bone Morphogenetic Protein (BMP) Response Element (BRE) (AID 2282933); conditions: HepG2 BMP response element reporter, Attagene transcription factor profiling; actives raise or lower the signal
How it was run: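 Transient MRTU transfection of human HepG2 liver cells; 24 h compound treatment; total RNA isolated, reverse-transcribed, PCR-amplified, 6-FAM labelled, HpaI-cut, capillary electrophoresis. DMSO = negative control/baseline, bidirectional fit.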

[10] = target: Retinoic acid receptor alpha (Homo sapiens) (UniProt P10276); assay: ATG_DR5_RAR_CIS: Attagene CIS-FACTORIAL HepG2 Assay for human Retinoic Acid Receptor Alpha (RARE), DR5 submotif (AID 2282934); conditions: HepG2 Attagene cis-factorial RARE DR5 reporter, mRNA; actives raise or lower the signal
How it was run: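 Transfected HepG2 reporter cells are exposed to chemicals for 24 h. Then RNA is extracted and the DR5 element reporter transcript is measured by RT-PCR and capillary electrophoresis, with bidirectional curve fitting relative to DMSO.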

[11] = target: Transcription factor E2F1 (Homo sapiens) (UniProt Q01094); assay: ATG_E2F_CIS: Attagene CIS-FACTORIAL HepG2 Assay for human E2F Transcription Factor 1 (AID 2282935); conditions: HepG2 Attagene cis-reporter, E2F reporter RNA transcripts; actives raise or lower the signal
How it was run: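 HepG2 cells transiently transfected with multiplexed cis-element reporter units, dosed for 24 h. Reporter mRNA measured by RT-PCR, 6-FAM primer-extension labeling, HpaI digestion and capillary electrophoresis; bidirectional fit versus DMSO baseline.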

[12] = ATG_E_Box_CIS: Attagene CIS-FACTORIAL HepG2 Assay for human Enhancer Box (E-box) (AID 2282936); conditions: HepG2 E-box cis-reporter transcription, actives raise or lower the signal
How it was run: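 HepG2 cells transiently transfected with multiplexed cis-element reporter units sensing endogenous transcription factor activity; 24 h compound exposure. Reporter mRNA measured by RT-PCR, 6-FAM primer extension, HpaI digestion and capillary electrophoresis; bidirectional fit versus DMSO.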

[13] = ATG_M_61_CIS: Attagene CIS-FACTORIAL HepG2 Assay for M61 Transcription Factor (Internal Marker) (AID 2282937); conditions: HepG2 Attagene CIS-FACTORIAL M61 internal marker reporter; actives raise or lower the signal
How it was run: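 Fluorescence from labelled cDNA fragments, separated by capillary electrophoresis, quantifies reporter induction. HepG2 cells bearing transiently transfected cis-promoter MRTUs were incubated with test chemical for 24 h; DMSO defined baseline for gain/loss fitting.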

[14] = ATG_EGR_CIS: Attagene CIS-FACTORIAL HepG2 Assay for human Early Growth Response 1 (EGR1) (AID 2282938); conditions: HepG2 Attagene CIS-FACTORIAL EGR reporter mRNA; actives raise or lower the signal
How it was run: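 Cell-based multiplex transcription assay: HepG2 carrying transfected cis-element reporter units, 24 h chemical treatment. Fluorescence from capillary electrophoresis of RT-PCR products gives mRNA levels; fitting is bidirectional relative to DMSO.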

[15] = ATG_M_19_CIS: Attagene CIS-FACTORIAL HepG2 Assay for M19 Transcription Factor (Internal Marker) (AID 2282939); conditions: HepG2 Attagene CIS-FACTORIAL M19 internal marker reporter; actives raise or lower the signal
How it was run: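 Transfect HepG2 with MRTU reporter library → dose chemical, 24 h → isolate total RNA, reverse-transcribe with oligo(dT) → PCR, 6-FAM label, HpaI cut (2 h, 37 C) → capillary electrophoresis. Bidirectional fit vs DMSO.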

[16] = ATG_ERE_CIS: Attagene CIS-FACTORIAL HepG2 Assay for Estrogen Response Element (ERE) (AID 2282940); conditions: HepG2 ERE cis-reporter, Attagene RNA transcript; actives raise or lower the signal
How it was run: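 Transient MRTU transfection of human HepG2; cis-element promoters; 24 h dosing; total RNA → RT (oligo dT) → PCR → 6-FAM primer extension → HpaI digest → CE fluorescence. Bidirectional fit, DMSO baseline.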

[17] = target: Hepatocyte nuclear factor 3-beta (Homo sapiens) (UniProt Q9Y261); assay: ATG_FoxA2_CIS: Attagene CIS-FACTORIAL HepG2 Assay for human Forkhead box A2 (FOXA2) (AID 2282942); conditions: HepG2 cis-reporter transcription factor activity, 24 h; actives raise or lower the signal
How it was run: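 In transiently transfected human HepG2 cells, promoter-driven reporter mRNA levels after 24 h chemical exposure are determined via RT-PCR with capillary electrophoresis. DMSO serves as baseline for bidirectional fitting.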

[18] = ATG_FoxO_CIS: Attagene CIS-FACTORIAL HepG2 Assay for human Forkhead box O (FoxO) (AID 2282943); conditions: HepG2 Attagene cis-reporter, FoxO element, mRNA; actives raise or lower the signal
How it was run: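 24 h chemical exposure, HepG2 with transient cis-MRTU transfection. RNA extraction, oligo(dT) RT, reporter-specific PCR, primer-extension labelling, HpaI digestion, CE fragment analysis; bidirectional fit, DMSO baseline.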

[19] = ATG_GATA_CIS: Attagene CIS-FACTORIAL HepG2 Assay for human GATA Binding Protein (AID 2282944); conditions: HepG2 GATA cis-element reporter, Attagene multiplex mRNA; actives raise or lower the signal
How it was run: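 Transient MRTU transfection, HepG2, 24 h compound exposure. Total RNA → oligo(dT) RT → PCR → 6-FAM primer extension → HpaI cut → CE. Bidirectional fit vs DMSO.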

[20] = ATG_Ets_CIS: Attagene CIS-FACTORIAL HepG2 Assay for human Erythroblast Transformation Specific (ETS) (AID 2282941); conditions: HepG2 ETS cis-reporter transcription, actives raise or lower the signal
How it was run: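 After transient cis-reporter transfection, HepG2 cells receive test chemical for 24 h. Reporter mRNA levels, measured by RT-PCR and capillary electrophoresis fluorescence, are analysed bidirectionally relative to the DMSO baseline.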

Measured: AC50

Sequence of CCAAT/enhancer-binding protein beta (Homo sapiens) (P17676 whole entry, looked up, the tested form may be a part): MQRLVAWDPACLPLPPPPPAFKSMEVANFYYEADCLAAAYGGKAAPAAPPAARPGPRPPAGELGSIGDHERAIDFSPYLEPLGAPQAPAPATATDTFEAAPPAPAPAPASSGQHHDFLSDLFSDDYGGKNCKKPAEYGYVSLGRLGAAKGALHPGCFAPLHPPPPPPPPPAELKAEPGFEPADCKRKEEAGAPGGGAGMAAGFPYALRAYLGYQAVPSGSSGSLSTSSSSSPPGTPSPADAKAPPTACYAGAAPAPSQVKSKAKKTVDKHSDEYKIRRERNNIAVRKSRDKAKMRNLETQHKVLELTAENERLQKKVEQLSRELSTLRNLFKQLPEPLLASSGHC
Sequence of Retinoic acid receptor alpha (Homo sapiens) (P10276 whole entry, looked up): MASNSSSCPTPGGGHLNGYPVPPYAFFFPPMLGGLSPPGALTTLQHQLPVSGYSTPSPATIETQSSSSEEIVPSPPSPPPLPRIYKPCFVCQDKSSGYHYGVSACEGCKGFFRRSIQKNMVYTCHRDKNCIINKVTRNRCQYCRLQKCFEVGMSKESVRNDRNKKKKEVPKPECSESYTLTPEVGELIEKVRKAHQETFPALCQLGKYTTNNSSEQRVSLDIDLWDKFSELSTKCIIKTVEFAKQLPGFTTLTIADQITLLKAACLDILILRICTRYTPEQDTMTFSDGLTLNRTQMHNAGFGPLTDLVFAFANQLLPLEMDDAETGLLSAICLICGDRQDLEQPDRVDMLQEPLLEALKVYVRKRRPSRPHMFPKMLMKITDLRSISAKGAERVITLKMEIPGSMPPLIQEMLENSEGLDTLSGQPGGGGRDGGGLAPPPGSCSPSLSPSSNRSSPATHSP
Sequence of Aryl hydrocarbon receptor (Homo sapiens) (P35869 whole entry, looked up): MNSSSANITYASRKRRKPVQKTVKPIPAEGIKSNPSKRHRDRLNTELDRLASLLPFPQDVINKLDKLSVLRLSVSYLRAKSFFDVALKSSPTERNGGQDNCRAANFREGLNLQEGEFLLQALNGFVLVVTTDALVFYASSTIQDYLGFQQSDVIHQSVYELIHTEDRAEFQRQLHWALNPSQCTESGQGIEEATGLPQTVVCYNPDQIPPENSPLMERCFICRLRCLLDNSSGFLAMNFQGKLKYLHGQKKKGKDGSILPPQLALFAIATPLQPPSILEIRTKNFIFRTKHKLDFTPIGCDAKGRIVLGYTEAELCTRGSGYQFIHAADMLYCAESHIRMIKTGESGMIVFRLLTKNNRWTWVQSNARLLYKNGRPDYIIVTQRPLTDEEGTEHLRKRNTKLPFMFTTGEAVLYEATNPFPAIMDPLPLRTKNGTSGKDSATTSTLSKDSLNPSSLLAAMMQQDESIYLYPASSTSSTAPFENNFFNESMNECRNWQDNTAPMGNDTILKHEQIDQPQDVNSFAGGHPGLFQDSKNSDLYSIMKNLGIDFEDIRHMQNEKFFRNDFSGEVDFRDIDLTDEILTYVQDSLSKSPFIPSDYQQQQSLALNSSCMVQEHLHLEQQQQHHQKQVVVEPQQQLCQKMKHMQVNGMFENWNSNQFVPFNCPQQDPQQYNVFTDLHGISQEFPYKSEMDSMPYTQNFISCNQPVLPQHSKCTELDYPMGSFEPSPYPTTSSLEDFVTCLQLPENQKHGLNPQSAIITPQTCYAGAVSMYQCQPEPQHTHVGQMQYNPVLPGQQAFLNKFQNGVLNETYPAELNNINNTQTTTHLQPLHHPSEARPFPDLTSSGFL
Sequence of Hepatocyte nuclear factor 3-beta (Homo sapiens) (Q9Y261 whole entry, looked up): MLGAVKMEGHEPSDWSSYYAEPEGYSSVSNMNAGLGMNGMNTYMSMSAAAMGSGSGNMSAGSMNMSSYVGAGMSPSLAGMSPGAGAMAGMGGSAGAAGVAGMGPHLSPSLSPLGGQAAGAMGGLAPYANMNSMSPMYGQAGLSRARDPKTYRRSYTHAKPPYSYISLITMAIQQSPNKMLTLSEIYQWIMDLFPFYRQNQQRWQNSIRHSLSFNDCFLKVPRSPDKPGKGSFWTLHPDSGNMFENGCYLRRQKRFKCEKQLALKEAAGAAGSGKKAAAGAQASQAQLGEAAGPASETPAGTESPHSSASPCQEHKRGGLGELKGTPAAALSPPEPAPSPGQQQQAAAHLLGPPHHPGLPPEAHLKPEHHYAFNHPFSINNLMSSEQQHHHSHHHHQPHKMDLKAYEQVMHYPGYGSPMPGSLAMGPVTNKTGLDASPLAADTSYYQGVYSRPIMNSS
Sequence of Transcription factor E2F1 (Homo sapiens) (Q01094 whole entry, looked up): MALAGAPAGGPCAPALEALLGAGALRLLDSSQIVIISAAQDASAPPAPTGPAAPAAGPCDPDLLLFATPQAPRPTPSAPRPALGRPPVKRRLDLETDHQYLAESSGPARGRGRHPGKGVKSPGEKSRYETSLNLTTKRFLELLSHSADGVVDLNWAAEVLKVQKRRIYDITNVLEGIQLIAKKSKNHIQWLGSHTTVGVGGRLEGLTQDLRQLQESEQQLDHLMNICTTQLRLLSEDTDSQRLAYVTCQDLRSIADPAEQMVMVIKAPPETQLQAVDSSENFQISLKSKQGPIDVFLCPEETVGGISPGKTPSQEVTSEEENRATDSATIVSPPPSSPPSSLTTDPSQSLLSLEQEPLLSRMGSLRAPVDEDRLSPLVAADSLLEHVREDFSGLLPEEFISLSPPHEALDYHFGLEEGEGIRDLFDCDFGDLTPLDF

CCOC(=O)C1=NOC(c2ccccc2)(c2ccccc2)C1
not listed: [20]
inactive: all other assays above

CC(=O)OC1CCCCC1C(C)(C)C (centres undefined)
not listed: [13]
inactive: all other assays above

CCCCCOC(=O)CCCCC
not listed: [13]
inactive: all other assays above

CCCCNC(=S)NCCCC
not listed: [10] | [20]
inactive: all other assays above

CC1=CP(=O)(c2ccccc2)CC1 (centres undefined)
not listed: [10]
inactive: all other assays above

COC(=O)[C@H](Cc1ccccc1)NC(=O)[C@@H](N)CC(=O)O (H-Asp-Phe-OMe)
active: [16] 42.1 µM
not listed: [10] | [20]
inactive: all other assays above

O=C(Oc1ccccc1)c1ccccc1C(=O)Oc1ccccc1
active: [7] 46.3 µM
not listed: [12] | [14]
inactive: all other assays above

CC/C=C\CCOC(=O)c1ccccc1O
not listed: [13]
inactive: all other assays above
